PubChem BioAssay AID588342 (National Center for Advancing Translational Sciences (NCATS), 2011)
About 25,000 (6.9%) of roughly 360,000 compounds were called active. About 9% were inconclusive and are not listed. This is one part of a sample in which actives are shown more often than they occur. Unmarked numbers belong to inactive results. Calls come from the whole dose curve; as a rule, active = well fitted inhibition curve with a large enough effect; inconclusive = small, poorly fitted or top-dose-only effect; inactive = flat fitted curve, though single readings scatter.

target: Luciferin 4-monooxygenase (Photinus pyralis) (UniProt P08659); assay: qHTS profiling assay for firefly luciferase inhibitor/activator using purifed enzyme and Km concentrations of substrates (counterscreen for miR-21 project); conditions: purified FLuc, luminescence inhibition; series mostly up to 57.5 µM; activity change, negative = inhibition: at the top concentration; note: nearly all actives have a fitted effect of over 55% in size;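 for activity change, negative = inhibition: plate controls were vehicle for no effect and reference inhibitor for full effect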
Sequence (P08659 whole entry, looked up): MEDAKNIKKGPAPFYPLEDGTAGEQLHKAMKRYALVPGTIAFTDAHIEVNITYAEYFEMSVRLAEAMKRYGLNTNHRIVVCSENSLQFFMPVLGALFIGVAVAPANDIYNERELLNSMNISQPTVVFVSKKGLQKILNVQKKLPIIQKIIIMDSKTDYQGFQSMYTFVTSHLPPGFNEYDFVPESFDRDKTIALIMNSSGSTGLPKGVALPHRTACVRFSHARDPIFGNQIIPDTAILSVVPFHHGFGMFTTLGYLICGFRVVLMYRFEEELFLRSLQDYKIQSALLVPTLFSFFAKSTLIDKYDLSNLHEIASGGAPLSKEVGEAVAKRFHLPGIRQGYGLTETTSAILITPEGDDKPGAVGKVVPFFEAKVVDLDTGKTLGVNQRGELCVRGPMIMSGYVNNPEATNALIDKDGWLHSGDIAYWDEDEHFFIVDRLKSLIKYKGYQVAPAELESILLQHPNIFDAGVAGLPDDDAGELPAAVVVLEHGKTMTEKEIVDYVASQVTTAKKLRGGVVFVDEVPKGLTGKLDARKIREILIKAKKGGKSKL
Method in brief: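 Purified P. pyralis luciferase, 10 nM final, with Km-level 10 uM D-luciferin and 10 uM ATP in 50 mM Tris acetate pH 7.5, 10 mM Mg acetate, 0.01% Tween-20, 0.05% BSA; 6-point qHTS titration about 60 µM downward; luminescence read.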
Potency is the fitted concentration of half-maximal effect.

Row | SMILES | activity change, negative = inhibition [%] | Potency
1 | CC(=C/c1ccccc1)/C=N/NC(=O)c1cc(C)oc1C |  | 1.35 µM (active)
2 | O=C(Nc1cccc(-n2cnnn2)c1)c1cccnc1 | -1.84 | 
3 | COc1ccc(C(=O)CC(=O)c2ccc(C)cc2)c(O)c1 |  | 21.3 µM (active)
4 | COc1ccccc1N1CCN(C2C(=O)c3ccccc3N2C(C)=O)CC1 (configuration not stated) | -18 | 
5 | COc1ccc(CNC(=O)COC(=O)c2c(C)nn(-c3ccccc3)c2C)cc1OC | 0.209 | 
6 | COc1ccccc1N=Cc1c(O)c2ccccc2oc1=O |  | 1.9 µM (active)
7 | Cc1csc(NC(=S)Nc2cccc(Cl)c2)n1 |  | 4.78 µM (active)
8 | CSC1=N/C(=C\C=C\c2cccs2)C(=O)S1 |  | 16.9 µM (active)
9 | CCOc1ccc2c(c1)C(c1ccc(C)cc1)=NNC(c1ccc(C)cc1)=N2 |  | 23.9 µM (active)
10 | Cc1ccc(-n2ncc3c(N4CCC(C(N)=O)CC4)ncnc32)cc1 |  | 12 µM (active)
11 | Cc1ccc(-c2csc(NC3OC(=O)c4ccccc43)n2)cc1 (configuration not stated) | -17.7 | 
12 | COCCn1c(C)cc(C(=O)CSc2nc3ccccc3c(=O)n2C(C)COC)c1C (configuration not stated) | -12.6 | 
13 | CCOc1ccc2nc(C(=O)N3CCCC(C)C3)sc2c1 (configuration not stated) |  | 1.69 µM (active)
14 | COc1ccc(S(=O)(=O)NCc2cccn2Cc2cccc(C)c2)cc1 | -0.767 | 
15 | Cc1cccc(NC(=O)CSc2nc3c(oc4ccccc43)c(=O)n2-c2ccc(F)cc2)c1 | 3.43 | 
16 | O=S(=O)(Nc1ccc(-n2cnnn2)cc1)c1ccc(Cl)cc1 | 6.33 | 
17 | CCN1CCc2nc3sc(C(=O)Nc4ccccc4OC(F)(F)F)c(N)c3cc2C1 | 0.475 | 
18 | CNC(=S)NNC(=O)c1ccc(N(C)C)cc1 | 3.3 | 
19 | COc1cc(Cl)c(C)cc1NC(=O)CCc1nc2cccnc2n1Cc1cccs1 | -15.4 | 
20 | COc1ccc(N2CCN(C(=O)c3ccccc3NC(=O)C3=C(C)OCCS3)CC2)cc1 | 1.81 | 
21 | COc1ccc(-c2cc3nc(C)c(CCC(=O)NC(C)CCc4ccco4)c(C)n3n2)c(OC)c1 (configuration not stated) | 1.35 | 
22 | COc1cccc(/C=N/NC(=O)CNC(=O)c2ccc(S(=O)(=O)N3CCOCC3)cc2)c1OC | 0.36 | 
23 | Nc1nc(-c2sc3nc4c(cc3c2N)CCCC4)nc(N2CCOCC2)n1 |  | 0.675 µM (active)

Row | SMILES | activity change, negative = inhibition [%] | Potency
24 | CC(C)c1ccc(NC(=S)NC2CC3C=CC2C3)cc1 (configuration not stated) |  | 10.7 µM (active)
25 | CCn1c(SCC(=O)Nc2ccc(S(=O)(=O)Nc3onc(C)c3C)cc2)nnc1-c1ccccc1 | 2.13 | 
26 | Cn1ccnc1SCC(=O)Nc1ccc2c(c1)OCCO2 |  | 23.9 µM (active)
27 | CC(=O)Nc1ccc(NC(=O)CSc2nnc(C3CC3)n2-c2ccccc2)cc1 | 1.21 | 
28 | O=C(CCC1N=C2c3ccccc3N=C(SCc3ccccc3F)N2C1=O)NCCc1ccccc1 (configuration not stated) | -5 | 
29 | CS(=O)(=O)Nc1ccccc1C(=O)OCC(=O)NC1CC1 | 0.298 | 
30 | O=C(Nc1nc(-c2cccnc2)cs1)c1ccccc1F | -6.48 | 
31 | COc1cccc(NC(=O)Nc2ccc3c(c2)N(C)C(=O)c2ccccc2S3)c1 | 1.22 | 
32 | CC(=O)Nc1ccc(NC(=O)CCCNC(=O)c2ccc(Cl)cc2)cc1 | -0.774 | 
33 | CC(C)NC(=O)C1CCC(Cn2c(=O)c3sccc3n(Cc3ccc(F)cc3)c2=O)CC1 (configuration not stated) | -0.0077 | 
34 | COC(=O)c1sc(NC(=O)COC(=O)C2CCC2)c(C(=O)OC)c1C | 6.53 | 
35 | Cc1cccc(Nc2ccccc2C(=O)NCc2ccco2)c1C | 3.31 | 
36 | O=S(=O)(c1ccc(Sc2nnc3ccccn23)nc1)N1CCOCC1 | 1.11 | 
37 | COc1ccc2[nH]c(=S)cc(C)c2c1 | -15.8 | 
38 | COC(=O)CCc1sc(Nc2ccc(Br)cc2)nc1-c1ccc(OC)cc1 | 1.08 | 
39 | COc1cc(/C=N/NC(=O)c2cccnc2)ccc1OC(=O)c1cccc(Br)c1 | 0.287 | 
40 | CN(C)/N=C/c1cn(-c2ccccc2)nc1-c1cccnc1 | -19.8 | 
41 | COc1ccc(-c2cc(-c3nc(-c4cc(OC)c(OC)c(OC)c4)no3)[nH]n2)c(OC)c1 | 4.6 | 
42 | Cc1nnsc1C(=O)NCc1c(F)cccc1Cl | -1.24 | 
43 | CCOC(=O)c1ccc(NC(=O)CCn2cnnn2)cc1 | 2.52 | 
44 | Cc1cc(C(=O)N/N=C\C(Br)=C\c2ccccc2)c(C)o1 |  | 8.49 µM (active)
45 | COc1ccc(C(=O)Nc2ccc(C(=O)NCC3CCCO3)cc2)c(OC)c1OC (configuration not stated) | -1.51 | 
46 | Cc1ccc(NC(=O)CNCc2ccccn2)cc1S(=O)(=O)N(C)C | 0.098 | 

Row | SMILES | activity change, negative = inhibition [%] | Potency
47 | Oc1ccc2ccccc2c1N=Nc1nccs1 |  | 19 µM (active)
48 | CCN(CC)c1ccc(C(=O)OCC(=O)c2ccco2)cc1 |  | 15.1 µM (active)
49 | CC(=O)N/N=C(\C)c1ccc(Br)cc1Br | 1.38 | 
50 | COCCN(CCOC)c1nc(N)c2c(N)nc3c(c2c1C#N)CC(=O)N3Cc1ccc(Cl)cc1 | 3.37 | 
51 | Cc1[nH]n(-c2ccc([N+](=O)[O-])cc2)c(=O)c1C=NCCN1CCN(C(=O)c2ccccc2F)CC1 | -12 | 
52 | Cc1cccc(-n2c(SCC(N)=O)nc3c(oc4ccccc43)c2=O)c1 | 1.16 | 
53 | COC(=O)c1ccc(OC(=O)c2cnccn2)cc1 | -6.6 | 
54 | CCCCN(C)CCCNC(=O)c1cc(-c2cccs2)nc2ccccc12 | -1.53 | 
55 | O=C1/C(=C/c2coc3ccc(O)cc3c2=O)SC(=S)N1c1ccccc1 | -7.68 | 
56 | O=C(NCc1ccccc1)C1CCN(C(=O)Cc2ccccc2)CC1 | 4.44 | 
57 | CCc1nc2ccccc2c(C(=O)NCc2ccc(OC)cc2)c1C | 5.53 | 
58 | Cc1cc(C(=O)Nc2nnc(C3CC3)s2)c(C)s1 |  | 13.5 µM (active)
59 | COc1cccc(CNCc2c(C(=O)O)n(Cc3ccc(C)cc3)c3cc(C)ccc23)c1OC | -2.43 | 
60 | O=Cc1ccc(Oc2cccc(C(F)(F)F)c2)nc1 | -3.32 | 
61 | COc1cc(Cl)c(C)cc1NC(=O)COC(=O)c1cc(SC)ccc1Cl | 2.75 | 
62 | CCN(CC)CCN1C(=O)C(=O)/C(=C(/O)c2ccc(OC)c(OC)c2)C1c1ccccn1 (configuration not stated) | 10.6 | 
63 | COc1cccc(NC(=O)CSc2cc(=O)n(C)c3ccc(Cl)cc23)c1 | 0.0415 | 
64 | O=C(CO/N=C/c1ccc(OC(F)F)cc1)NCc1ccc(F)cc1 | -10.7 | 
65 | O=C(NCCc1csc(-c2ccc(C(F)(F)F)cc2)n1)C(=O)Nc1ccc(F)c(Cl)c1 | 0.42 | 
66 | COCCn1cnnc1SCC(=O)Nc1cccc(S(=O)(=O)N2CCCCC2)c1 | 3.11 | 
67 | CCOC(=O)c1ccc(-c2ccc(/C=C(\C#N)C(=O)Nc3ccc(OCC)cc3)o2)cc1 | 1.93 | 
